How the values were obtained:
Conditions in all cases: concentration: 1 μM, replicates: in singlicate; n = 1
[1] = tested on: MAP4K3
[2] = tested on: MAP4K4
[3] = tested on: MAP4K5
[4] = tested on: MAPKAPK2
[5] = tested on: MAPKAPK5
[6] = tested on: MARK1
[7] = tested on: MARK2
[8] = tested on: MARK3
[9] = tested on: MARK4
[10] = tested on: MAST1
[11] = tested on: T1, MEK1
T1 construct: gene MAP2K1

[12] = tested on: T2, MEK2
T2 construct: gene MAP2K2

[13] = tested on: T3, MEK3
T3 construct: gene MAP2K3

[14] = tested on: T4, MEK4
T4 construct: gene MAP2K4

[15] = tested on: T5, MEK5
T5 construct: gene MAP2K5

[16] = tested on: T6, MEK6
T6 construct: gene MAP2K6

[17] = tested on: MELK
[18] = tested on: MERTK
[19] = tested on: MET
[20] = tested on: T7, MINK
T7 construct: gene MINK1
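Note: KINOMEscan kinase panel screen.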

SMILES | %Inh [1] | %Inh [2] | %Inh [3] | %Inh [4] | %Inh [5] | %Inh [6] | %Inh [7] | %Inh [8] | %Inh [9] | %Inh [10] | %Inh [11] | %Inh [12] | %Inh [13] | %Inh [14] | %Inh [15] | %Inh [16] | %Inh [17] | %Inh [18] | %Inh [19] | %Inh [20]
CCn1cnc2c(N)ncnc21 [GW345098] | 1% | 0% | 0% | 0% | 10% | 0% | 12% | 4% | 0% | 5% | 26% | 20% | 26% | 11% | 1% | 0% | 0% | 25% | 2% | 5%
Nc1nccc(-c2c(-c3ccc(F)cc3)ncn2C2CCN(CC(F)(F)F)CC2)n1 [SB-236560] | 0% | 0% | 0% | 0% | 0% | 0% | 0% | 0% | 4% | 40% | 0% | 0% | 30% | 0% | 10% | 0% | 0% | 9% | 0% | 43%
CN1c2ccc(NCc3ccc(F)cc3)cc2-c2c(cnn2C)S1(=O)=O | 1% | 0% | 12% | 0% | 0% | 0% | 0% | 0% | 13% | 11% | 7% | 27% | 13% | 0% | 17% | 0% | 0% | 0% | 3% | 26%
[2H]C([2H])(c1cccc(C(F)(F)F)c1C)n1ccn2c(=O)nc(N3CCOCC3)cc12 [GSK2336394] | 0% | 6% | 0% | 22% | 0% | 0% | 0% | 0% | 2% | 0% | 0% | 0% | 0% | 35% | 1% | 0% | 0% | 0% | 0% | 0%
COCCNC(=O)c1ccc(-c2cc(C(=O)NC3CC3)cc(F)c2C)cc1 [GW868318] | 14% | 3% | 6% | 8% | 5% | 27% | 0% | 25% | 9% | 68% | 25% | 32% | 29% | 34% | 53% | 0% | 0% | 0% | 0% | 23%
O=C(Nc1n[nH]c2cc(-c3cccc(F)c3)ccc12)C1CC1 [SB-735464] | 0% | 42% | 6% | 0% | 21% | 9% | 25% | 0% | 5% | 34% | 8% | 10% | 8% | 4% | 31% | 0% | 0% | 23% | 0% | 61%
CC(C)Oc1ccc2c(-c3ccnc(Nc4ccc(N5CCN(C)CC5)cc4)n3)cnn2n1 [GW696155] | 52% | 1% | 0% | 0% | 0% | 50% | 72% | 77% | 59% | 8% | 25% | 43% | 43% | 50% | 82% | 53% | 71% | 10% | 0% | 65%
Cc1nnc(-c2ccc(C)c(-c3ccc(C(=O)Nc4ccc(NS(C)(=O)=O)cc4)cc3)c2)o1 [GW702865] | 0% | 0% | 0% | 11% | 0% | 0% | 0% | 0% | 10% | 21% | 8% | 7% | 0% | 0% | 18% | 0% | 10% | 0% | 12% | 19%
N#Cc1c(N2CCOCC2)sc(-c2ccn[nH]2)c1-c1ccc(Cl)cc1 | 0% | 0% | 0% | 0% | 2% | 1% | 0% | 27% | 0% | 53% | 5% | 9% | 12% | 0% | 29% | 0% | 0% | 0% | 0% | 12%
CN(C(=O)c1ccc(-c2cc(-c3c[nH]nc3-c3ccccn3)ccn2)cc1)C1CCOCC1 [GW810083] | 0% | 9% | 0% | 0% | 0% | 9% | 36% | 0% | 30% | 38% | 0% | 0% | 14% | 0% | 5% | 0% | 41% | 0% | 0% | 8%

Reference: article PMC5540273 (PLoS ONE, 2017)
